Measurements: PubChem BioAssay AID1159580 (chemical genetic matrix, 2015)
Where “and” joins values, the source holds several entries; their conditions need not be identical. Identical values can stand only once. Out of some 5,500 compounds screened, about 2,000 (36%) were called active. Inconclusive results (about 18%) are left out. Rule as the data show it: active = normalized growth mostly below about 0.91 (no sharp cut-off); inconclusive = no clear call, values can overlap the other calls; inactive = mostly above about 0.92. This is one part of the list.

Assay: chemical genetic growth profiling, strain panel (AID 1159580);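 also: tested at 20 µM; growth read once vehicle control cultures reached saturation at 30 °C; 1 = growth at the plate median or of vehicle wells; lower values mean less growth of the strain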
Conditions: S. cerevisiae deletion strains, growth OD

Measured: normalized growth

C1CCC(C(CC2CCCCN2)C2CCCCC2)CC1 (stereo not drawn)
0.0919 (active) and 1.01 (inactive): locus YHR030C, strain SLT2, stronger effect = lower value
inactive: locus YAL030W, strain snc1, stronger effect = lower value 0.986 | locus YBL061C, strain skt5, stronger effect = lower value 0.935 | locus YBR009C, strain hhf1, stronger effect = lower value 0.955 | locus YBR171W, strain sec66, stronger effect = lower value 0.973 | locus YBR229C, strain ROT2, stronger effect = lower value 0.99 | locus YBR279W, strain paf1, stronger effect = lower value 0.969 | locus YCL011C, strain gbp2, stronger effect = lower value 0.97 | locus YCL016C, strain dcc1, stronger effect = lower value 0.955 | locus YCL061C, strain MRC1, stronger effect = lower value 0.992 | locus YCL069W, strain vba3, stronger effect = lower value 0.965 | locus YCR088W, strain abp1, stronger effect = lower value 0.96 | locus YDL005C, strain med2, stronger effect = lower value 0.983 | locus YDL040C, strain nat1, stronger effect = lower value 0.978 | locus YDL185W, strain tfp1, stronger effect = lower value 1.01 | locus YDR001C, strain nth1, stronger effect = lower value 0.967 | locus YDR159W, strain sac3, stronger effect = lower value 0.965 | locus YDR195W, strain ref2 1.13 | locus YDR297W, strain sur2, stronger effect = lower value 0.987 | locus YDR334W, strain swr1, stronger effect = lower value 0.972 | locus YDR335W, strain msn5, stronger effect = lower value 0.957 | locus YDR392W, strain spt3, stronger effect = lower value 0.871 | locus YEL003W, strain gim4, stronger effect = lower value 0.946 | locus YEL037C, strain rad23, stronger effect = lower value 0.974 | locus YEL061C, strain CIN8 (second series), stronger effect = lower value 0.973 | locus YER015W, strain faa2, stronger effect = lower value 0.979 | locus YER016W, strain bim1, stronger effect = lower value 0.972 | locus YER110C, stronger effect = lower value 0.935 | locus YER111C, strain swi4, stronger effect = lower value 0.991 | locus YER155C, strain BEM2 (second series), stronger effect = lower value 0.912 | locus YER155C, strain BEM2, stronger effect = lower value 0.957 | locus YGL078C, strain dbp3, stronger effect = lower value 0.999 | locus YGL167C, strain pmr1, stronger effect = lower value 0.989 | locus YGL173C, strain kem1, stronger effect = lower value 0.962 | locus YGL227W, strain vid30, stronger effect = lower value 0.991 | locus YGL240W, strain doc1, stronger effect = lower value 0.989 | locus YGL253W, strain hxk2, stronger effect = lower value 0.973 | locus YHR027C, strain rpn1, stronger effect = lower value 0.987 | locus YHR079C, strain IRE1 (second series), stronger effect = lower value 0.93 | locus YHR079C, strain IRE1, stronger effect = lower value 1.02 | locus YHR094C, strain hxt1, stronger effect = lower value 1.01 | locus YHR200W, strain rpn10, stronger effect = lower value 0.922 | locus YIL125W, strain kgd1, stronger effect = lower value 1.02 | locus YJL092W, strain hpr5, stronger effect = lower value 0.984 | locus YJL095W, strain BCK1 (second series), stronger effect = lower value 0.927 | locus YJL115W, strain asf1, stronger effect = lower value 0.984 | locus YJL129C, strain trk1, stronger effect = lower value 0.953 | locus YJL134W, strain LCB3, stronger effect = lower value 0.996 | locus YJL154C, strain vps35, stronger effect = lower value 0.964 | locus YJL164C, strain tpk1, stronger effect = lower value 0.968 | locus YJL166W, strain qcr8, stronger effect = lower value 0.984 | locus YJL187C, strain SWE1, stronger effect = lower value 0.973
active: locus YAL013W, strain DEP1, stronger effect = lower value 0.789 | locus YAL021C, strain ccr4, stronger effect = lower value 0.628 | locus YAL026C, strain drs2, stronger effect = lower value 0.0926 | locus YBR021W, strain FUR4, stronger effect = lower value 0.219 | locus YBR023C, strain chs3, stronger effect = lower value 0.884 | locus YBR231C, strain swc5, stronger effect = lower value 0.554 | locus YCL029C, strain bik1, stronger effect = lower value 0.873 | locus YDL035C, strain GPR1, stronger effect = lower value 0.493 | locus YDL074C, strain BRE1, stronger effect = lower value 0.585 | locus YDL101C, strain DUN1, stronger effect = lower value 0.173 | locus YDL134C, strain PPH21, stronger effect = lower value 0.209 | locus YDL192W, strain arf1, stronger effect = lower value 0.0725 | locus YDR069C, strain doa4, stronger effect = lower value 0.706 | locus YDR101C, strain arx1, stronger effect = lower value 0.911 | locus YDR137W, strain rgp1, stronger effect = lower value 1.32 [resistant] | locus YDR162C, strain NBP2, stronger effect = lower value 0.0586 | locus YDR318W, strain mcm21, stronger effect = lower value 0.646 | locus YDR388W, stronger effect = lower value 0.125 | locus YDR502C, strain sam2, stronger effect = lower value 0.594 | locus YEL061C, strain CIN8, stronger effect = lower value 0.658 | locus YER167W, strain BCK2, stronger effect = lower value 0.718 | locus YFR010W, strain ubp6, stronger effect = lower value 0.601 | locus YGL086W, strain mad1, stronger effect = lower value 0.333 | locus YGL248W, strain PDE1, stronger effect = lower value 0.227 | locus YGR135W, strain pre9, stronger effect = lower value 0.501 | locus YGR252W, strain gcn5, stronger effect = lower value 0.271 | locus YHR013C, strain ard1, stronger effect = lower value 0.842 | locus YHR129C, strain ARP1, stronger effect = lower value 0.742 | locus YHR142W, strain chs7, stronger effect = lower value 0.774 | locus YIL066C, strain RNR3, stronger effect = lower value 0.504 | locus YIL073C, strain SPO22, stronger effect = lower value 0.124 | locus YIR030C, strain dcg1, stronger effect = lower value 0.897 | locus YJL168C, strain set2, stronger effect = lower value 0.731 | locus YJL187C, strain SWE1 (second series), stronger effect = lower value 0.521 | locus YJR043C, strain POL32, stronger effect = lower value 0.722
0.169 (active) and 1.01 (inactive): locus YJL095W, strain BCK1, stronger effect = lower value
